The source of these data is the antibiotic and cytotoxicity screens of Wong et al. (2023).

Hit rate of the full screen: of about 39,000 compounds, about 3,300 (8.5%) were called active. Only a selection was taken, and actives are over-represented in it overall.

The test system of this assay is HepG2. Put plainly: cytotoxicity call (relative viability < 0.9). The following applies: 10 µM.
With `C[C@@H]1CN([C@@H](C)CO)C(=O)c2cc(NS(=O)(=O)c3ccccc3)ccc2O[C@@H]1CN(C)C(=O)Nc1cccc2ccccc12`, the cytotoxicity call is “inactive”.

`Cc1noc(C)c1NC(=O)Nc1ccc2c(c1)C(=O)N([C@H](C)CO)C[C@H](C)[C@H](CN(C)S(=O)(=O)c1ccc(F)cc1)OCCCC[C@@H](C)O2`: the cytotoxicity call was “inactive”.

In the case of `CN(C)CC(=O)N[C@@H]1CC[C@H](CCNC(=O)C2CC2)O[C@@H]1CO`, the cytotoxicity call is “inactive”.

Turning to `CC(C)(C)[S@@](=O)N1Cc2cc(C(=O)NCC(F)(F)F)nc(-c3cccc(-c4cccc(F)c4)c3)c2[C@H]1CCO`, the cytotoxicity call is “inactive”.

With `C[C@@H]1CN([C@H](C)CO)C(=O)CCCn2cc(nn2)CO[C@H]1CN(C)S(=O)(=O)c1ccc2ccccc2c1`, the cytotoxicity call is “inactive”.

Regarding `COc1cc(C(=O)OCCCN2CCCN(CCOC(=O)c3cc(OC)c(OC)c(OC)c3)CC2)cc(OC)c1OC`, the cytotoxicity call is “inactive”.

On to `C[C@@H]1CCCCO[C@H](CN(C)C(=O)Cc2ccccc2)[C@H](C)CN([C@@H](C)CO)C(=O)c2cc(NC(=O)c3ccccc3)ccc2O1`, for which the cytotoxicity call was “inactive”.

As to `O=C1c2ccccc2C(=O)C1c1ccc(Cl)cc1`, the cytotoxicity call was “inactive”.

For the compound `C[C@@H]1CN([C@H](C)CO)C(=O)c2cc(NS(=O)(=O)c3cn(C)cn3)ccc2O[C@H]1CN(C)CC1CCCCC1`, the cytotoxicity call was “inactive”.

Turning to `C[C@@H]1CCCCO[C@@H](CN(C)Cc2ccc(C(=O)O)cc2)[C@@H](C)CN([C@H](C)CO)C(=O)c2cc(NS(=O)(=O)c3ccc(F)cc3)ccc2O1`, the cytotoxicity call is “inactive”.

Turning to `Cc1ccc(S(=O)(=O)N(C)C[C@H]2OCCCC[C@H](C)Oc3ccc(NC(=O)Nc4ccccc4)cc3C(=O)N([C@@H](C)CO)C[C@@H]2C)cc1`, the cytotoxicity call was “inactive”.

On to `COc1ccc(S(=O)(=O)Nc2ccc3c(c2)C(=O)N([C@@H](C)CO)C[C@@H](C)[C@H](CN(C)Cc2ccc(Cl)c(Cl)c2)O3)cc1`, for which the cytotoxicity call is “active”.

As to `C[C@@H]1CN([C@H](C)CO)C(=O)c2cc(NC(=O)Nc3ccc(F)cc3)ccc2O[C@@H]1CN(C)S(C)(=O)=O`, the cytotoxicity call was “inactive”.

Consider `C[C@@H]1CN([C@@H](C)CO)C(=O)Cc2cc(NC(=O)Nc3ccccc3)ccc2O[C@@H]1CN(C)Cc1ccc(C(=O)Nc2ccccc2N)cc1`, for which the cytotoxicity call is “inactive”.

Regarding `Cc1noc(C)c1NC(=O)N(C)C[C@H]1Oc2ccc(NS(=O)(=O)c3ccccc3)cc2C(=O)N([C@H](C)CO)C[C@@H]1C`, the cytotoxicity call is “inactive”.

On to `COc1ccc(S(=O)(=O)Nc2cccc3c2O[C@H](CN(C)S(=O)(=O)c2ccccc2)[C@@H](C)CN([C@H](C)CO)C3=O)cc1`, for which the cytotoxicity call is “inactive”.

Turning to `CC(=O)NCCCC[C@@H]1NC(=O)[C@@H]2C[C@H](C(=O)NCCCC[N+](C)(C)C)[C@H](c3cccc(OCCO)c3)N2C1=O`, the cytotoxicity call is “active”.

With `COCCOC(=O)N1C(=O)[C@@]2(c3cc(C#Cc4ccc(OC)cc4)ccc31)[C@H](c1ccc(OCCO)cc1)N1[C@H](c3ccccc3)[C@H](c3ccccc3)OC(=O)[C@H]1[C@@H]2C(N)=O`, the cytotoxicity call was “inactive”.

Consider `C[C@@H]1CCCCO[C@H](CN(C)Cc2ccc(Cl)c(Cl)c2)[C@@H](C)CN([C@H](C)CO)C(=O)c2cc(NC(=O)Nc3ccc(F)cc3)ccc2O1`, for which the cytotoxicity call is “active”.

As to `C[C@@]1(O)N(CC(=O)O)C(=O)OC12CCCCC2`, the cytotoxicity call is “inactive”.

In the case of `C[C@H]1CN([C@@H](C)CO)C(=O)c2cc(NC(=O)Nc3ccc(F)cc3)ccc2O[C@@H]1CN(C)CC1CCCCC1`, the cytotoxicity call is “active”.

For the compound `C[C@H](CO)N1C[C@H](C)[C@@H](CN(C)Cc2ccc(-c3ccccc3)cc2)Oc2ccc(NC(=O)Nc3ccccc3)cc2CC1=O`, the cytotoxicity call was “active”.

In the case of `O=C1CCc2ccc(OCCCCN3CCN(c4cccc(Cl)c4Cl)CC3)cc2N1`, the cytotoxicity call is “active”.

In the case of `CC(C)NC(=O)Nc1ccc2c(c1)C(=O)N([C@H](C)CO)C[C@H](C)[C@@H](CN(C)Cc1ccc(Cl)c(Cl)c1)OCCCC[C@H](C)O2`, the cytotoxicity call was “inactive”.

On to `CC(=O)N1CCC[C@H](C(=O)O)C1`, for which the cytotoxicity call is “inactive”.

As for `C[C@H]1CN([C@@H](C)CO)C(=O)c2c(c3ccccc3n2C)-c2ccccc2CO[C@@H]1CN(C)Cc1cccc(C(=O)O)c1`, the cytotoxicity call is “inactive”.

For the compound `CO[C@H]1CN(C)C(=O)c2cc(NC(=O)NC(C)C)ccc2OC[C@H](C)N(Cc2ccc(-c3ccccn3)cc2)C[C@@H]1C`, the cytotoxicity call was “active”.

Turning to `Cc1noc(C)c1S(=O)(=O)Nc1ccc2c(c1)C(=O)N([C@H](C)CO)C[C@H](C)[C@H](CN(C)C(=O)Nc1ccc(C(F)(F)F)cc1)OCCCC[C@H](C)O2`, the cytotoxicity call is “inactive”.

Consider `CCC(C)n1ncn(-c2ccc(N3CCN(c4ccc(OCC5COC(Cn6cncn6)(c6ccc(Cl)cc6Cl)O5)cc4)CC3)cc2)c1=O.Cl.Cl` (centres undefined), for which the cytotoxicity call is “active”.

On to `C[C@@H]1CCCCO[C@@H](CN(C)Cc2ccc(C(F)(F)F)cc2)[C@H](C)CN([C@H](C)CO)C(=O)c2cc(N(C)C)ccc2O1`, for which the cytotoxicity call is “inactive”.

As to `C[C@@H]1CCCCO[C@@H](CN(C)Cc2ccc(C(=O)O)cc2)[C@H](C)CN([C@H](C)CO)C(=O)c2cc(NC(=O)c3ccccc3)ccc2O1`, the cytotoxicity call was “inactive”.

As to `C[C@@H]1CN([C@@H](C)CO)C(=O)c2cccc(NC(=O)c3ccncc3)c2O[C@H]1CN(C)S(=O)(=O)c1cccs1`, the cytotoxicity call is “inactive”.

On to `C[C@H](CO)N1C[C@H](C)[C@@H](CN(C)Cc2ccc(Oc3ccccc3)cc2)Oc2ccc(NC(=O)Nc3ccc4c(c3)OCO4)cc2C1=O`, for which the cytotoxicity call was “inactive”.

As for `C[C@@H]1CN([C@@H](C)CO)C(=O)c2cc(NC(=O)Nc3ccc(F)cc3)ccc2O[C@H]1CN(C)S(C)(=O)=O`, the cytotoxicity call was “inactive”.

Regarding `C[C@H]1CCCCO[C@@H](CN(C)CC2CCCCC2)[C@@H](C)CN([C@@H](C)CO)C(=O)c2cc(NS(=O)(=O)c3ccc(F)cc3)ccc2O1`, the cytotoxicity call was “inactive”.

As to `NC[C@@H](O)C1CCCCC1`, the cytotoxicity call is “inactive”.

Take `COc1c2ccoc2cc2oc(C)cc(=O)c12`: the cytotoxicity call is “inactive”.

For `COc1ccc(NC(=O)N(C)C[C@@H]2OCCCC[C@H](C)Oc3ccc(NS(=O)(=O)c4ccc(OC)cc4)cc3C(=O)N([C@H](C)CO)C[C@H]2C)cc1`, the cytotoxicity call is “inactive”.

In the case of `Cc1ccc(S[C@]2(C(=O)NCCCN(C)C)CC(=O)N(C3Cc4ccccc4C3)[C@@H]2c2ccc(CO)cc2I)cc1`, the cytotoxicity call is “inactive”.

Regarding `C[C@H]1CN([C@@H](C)CO)C(=O)Cc2cc(NS(=O)(=O)c3cccs3)ccc2O[C@@H]1CN(C)Cc1ccc(Cl)c(Cl)c1`, the cytotoxicity call was “inactive”.

Take `C[C@@H]1CN([C@@H](C)CO)C(=O)c2cc(NC(=O)Cn3cnnn3)ccc2O[C@@H]1CN(C)Cc1ccc(C(=O)O)cc1`: the cytotoxicity call was “inactive”.

As to `CC(C)NC(=O)Nc1cccc2c1O[C@H](CN(C)Cc1ccc3c(c1)OCO3)[C@H](C)CN([C@@H](C)CO)C2=O`, the cytotoxicity call was “inactive”.

As to `CC(C)NC(=O)Nc1ccc2c(c1)C(=O)N([C@H](C)CO)C[C@@H](C)[C@H](CN(C)S(=O)(=O)c1cn(C)cn1)OCCCC[C@H](C)O2`, the cytotoxicity call was “inactive”.

For the compound `C[C@H](O)C#Cc1ccc2c(c1)O[C@@H](CN(C)C(=O)C1CCCCC1)[C@@H](C)CN([C@@H](C)CO)S2(=O)=O`, the cytotoxicity call was “inactive”.

As for `COc1ccc(NC(=O)Nc2ccc3c(c2)C(=O)N([C@H](C)CO)C[C@H](C)[C@@H](CN(C)Cc2ccc(C(F)(F)F)cc2)OCCCC[C@H](C)O3)cc1`, the cytotoxicity call was “inactive”.

Take `C[C@H](CO)N1C[C@H](C)[C@H](CN(C)S(=O)(=O)c2cn(C)cn2)Oc2ccc(N(C)C)cc2CC1=O`: the cytotoxicity call was “inactive”.

Consider `C[C@H]1CN([C@@H](C)CO)C(=O)c2cc(NC(=O)Nc3ccccc3)ccc2O[C@@H]1CN(C)Cc1ccc(C(F)(F)F)cc1`, for which the cytotoxicity call is “active”.

For `C[C@H]1CCCCO[C@H](CN(C)Cc2ccc(C(F)(F)F)cc2)[C@@H](C)CN([C@@H](C)CO)C(=O)c2cc(NC(=O)C3CCCCC3)ccc2O1`, the cytotoxicity call was “active”.

In the case of `NC(Cc1ccc(O)c(O)c1)C(=O)O` (centres undefined), the cytotoxicity call is “active”.

With `C[C@H]1CN([C@@H](C)CO)C(=O)Cc2cc(NC(=O)Nc3ccc(C(F)(F)F)cc3)ccc2O[C@H]1CN(C)C(=O)NC1CCCCC1`, the cytotoxicity call was “inactive”.

As for `C[C@@H]1CCCCO[C@H](CN(C)Cc2ccc(C(F)(F)F)cc2)[C@H](C)CN([C@H](C)CO)C(=O)c2cc(NC(=O)CCC(F)(F)F)ccc2O1`, the cytotoxicity call was “inactive”.

In the case of `Cc1ccc(S(=O)(=O)N2C[C@@H](O)COC[C@@H]3O[C@H](CC(=O)NCc4ccc(Cl)c(Cl)c4)CC[C@H]32)cc1`, the cytotoxicity call was “inactive”.

On to `C[C@@H]1CN([C@H](C)CO)C(=O)c2cc(NC(=O)Nc3cccc4ccccc34)ccc2O[C@H]1CN(C)Cc1ccc(C(=O)Nc2ccccc2N)cc1`, for which the cytotoxicity call is “inactive”.

As to `C[C@@H]1CN([C@@H](C)CO)C(=O)c2cccc(NS(=O)(=O)c3ccccc3)c2O[C@H]1CN(C)S(=O)(=O)c1cn(C)cn1`, the cytotoxicity call is “inactive”.

As for `Cc1ccc(S(=O)(=O)Nc2ccc3c(c2)C(=O)N([C@@H](C)CO)C[C@H](C)[C@@H](CN(C)S(C)(=O)=O)OCCCC[C@H](C)O3)cc1`, the cytotoxicity call was “inactive”.

Turning to `COc1ccc(CN(C)C[C@H]2OCCCC[C@H](C)Oc3ccc(NS(=O)(=O)c4ccc(F)cc4)cc3C(=O)N([C@@H](C)CO)C[C@@H]2C)cc1`, the cytotoxicity call is “inactive”.

Consider `Cc1cc(-c2ccccc2)nc(SCc2ccccc2)c1C#N`, for which the cytotoxicity call was “active”.

Take `C[C@@H]1CN([C@@H](C)CO)C(=O)c2cc(C#Cc3ccccc3)cnc2O[C@@H]1CN(C)S(=O)(=O)c1ccccc1F`: the cytotoxicity call was “active”.

Take `COc1ccc(NC(=O)Nc2ccc3c(c2)C(=O)N([C@H](C)CO)C[C@H](C)[C@@H](CN(C)Cc2ccc(C(=O)O)cc2)OCCCC[C@H](C)O3)cc1`: the cytotoxicity call was “inactive”.

As for `C[C@@H]1CN([C@H](C)CO)C(=O)c2cc(NC(=O)C3CCCCC3)ccc2O[C@@H](C)CCCCO[C@@H]1CN(C)C(=O)Nc1cccc2ccccc12`, the cytotoxicity call was “active”.

`N=C(N)N1CCc2ccccc2C1.O=S(=O)(O)O`: the cytotoxicity call is “inactive”.

As for `C[C@@H]1CN([C@@H](C)CO)C(=O)c2cc(NC(=O)Nc3ccc(C(F)(F)F)cc3)ccc2O[C@@H](C)CCCCO[C@@H]1CN(C)S(=O)(=O)c1ccccc1`, the cytotoxicity call is “inactive”.

`CCCCCCCCCCCCCCCC[N+](C)(C)CCN(Cc1ccc(OC)cc1)c1ncccn1`: the cytotoxicity call is “active”.

For the compound `O=C(O)c1cccnc1`, the cytotoxicity call was “inactive”.
